This passage reports outcome and AC50 results from PubChem BioAssay (EPA / NIEHS).

Results filed as inconclusive are left out. Calls of active or inactive are those of the source. The calls were made as follows, unless noted: active = hit-call score of the fitted dose curve at least 0.9, where 1 is the maximum; inconclusive = response in the unintended direction; inactive = score below 0.9.

Assay [1] in a line: ATG_M_32_XSP2: Attagene TRANS-FACTORIAL Multi-Species (XSP2) HepG2 Assay for M19 Transcription Factor (Internal Marker) (AID 2283826). In short, it runs like this: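 Transfected HepG2 (multiplexed GAL4-UAS reporters), 24 h chemical exposure, 3 nM 6-alpha-fluorotestosterone + 1.5 nM norgestrel added. RNA → oligo(dT) RT → PCR → 6-FAM primer extension → HpaI cut → CE. Fitted upward vs DMSO.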

Assay [2] has as its target Cellular tumor antigen p53 (Homo sapiens) (UniProt P04637). Description: TOX21_p53_BLA_p5_ratio: Tox21 HCT-116 p53 Agonism Beta-lactamase Assay, Ratio, Phase 5 (AID 2283599). A digest of the protocol: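 Beta-lactamase reporter ratio (blue 460 nm over green 530 nm, 405 nm excitation) after 2 h CCF4-AM loading, in HCT-116 cells exposed 16 h at 37 C to compounds pinned at 217-fold dilution. Increases relative to DMSO baseline scored.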

For assay [3] the target is unchanged. Description: TOX21_p53_BLA_p4_ratio: Tox21 HCT-116 p53 Agonism Beta-lactamase Assay, Ratio, Phase 4 (AID 2283601). A digest of the protocol:
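Signal is the blue/green (460nm/530nm) ratio of cleaved versus uncleaved CCF4-AM substrate, read after 2 h substrate loading. Cells were HCT116 carrying the p53-responsive beta-lactamase reporter, dosed 16 h at 37C, 5% CO2; CellTiter-Glo measured in parallel.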

A short description of assay [4]: TOX21_p53_BLA_p5_viability: Viability Assessment in the Tox21 HCT-116 p53 Agonism Beta-lactamase Assay, Phase 5 (AID 2283600). A digest of the protocol: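 4000 cells/well; 5 h pre-incubation; DMSO compounds pin-transferred, 217-fold dilution; 16 h, 37C/5% CO2; CCF4-AM 2 h RT; CellTiter-Glo 30 min RT; luminescence.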
Assay [5] concerns the target PGR (gene 5241) (UniProt P06401). The assay can be described thus: TOX21_PR_BLA_Followup_Agonist_ratio: Tox21 HEK293 Progesterone Receptor (PR) Agonism Beta-lactamase Follow-Up Assay, Ratio (AID 2283933). In short, it runs like this: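 PR-UAS-bla HEK293T cells in medium with 2% charcoal-stripped FBS were dosed after 6 h plating and incubated 16 h at 37C. LiveBLAzer FRET substrate was added for 2 h at room temperature. Cleaved/uncleaved substrate ratio fitted against DMSO; CellTiter-Glo viability run in the same wells.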

Assay [6] shares this target. The assay can be described thus: TOX21_PR_BLA_Followup_Antagonist_ratio: Tox21 HEK293 Progesterone Receptor (PR) Antagonism Beta-lactamase Follow-Up Assay, Ratio (AID 2283934). In short, it runs like this: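 PR-UAS-bla HEK293T cells, 3,000/well in 2% charcoal-stripped FBS, given compound plus 1nM R5020 agonist for 16 hr at 37C. Beta-lactamase FRET substrate 2 hours, ratio cleaved/uncleaved fluorescence; viability by CellTiter-Glo in same wells.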

The target is the same in assay [7]. The assay can be described thus: TOX21_PR_LUC_Followup_Agonist: Tox21 HEK293 Progesterone Receptor (PR) Agonism Luciferase Follow-Up Assay (AID 2283937; active = hit-call score of the fitted dose curve at least 0.9, where 1 is the maximum; inactive = score below 0.9). In short, it runs like this:
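HEK293-PR-A-luc cells, conditioned 5 days in 10% charcoal-stripped FBS medium, seeded 3,000/well for 5 h, then compound-treated 16 h at 37C. ONE-Glo luminescence read after 30 min at room temperature; gain of signal versus DMSO.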

Assay [8] is described as follows: TOX21_PR_LUC_Followup_Agonist_viability: Viability Assessment in the Tox21 HEK293 Progesterone Receptor (PR) Agonism Luciferase Follow-Up Assay (AID 2283941).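 Also: loss of signal means cytotoxicity so actives lower viability.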 In short, it runs like this:
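HEK293-PR-A-luc cells, kept in 10% charcoal-stripped FBS medium, were treated with compounds for 16 h at 37C. Viability read as cellular ATP by luciferase-coupled luminescence; loss of signal indicates cytotoxicity.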

Assay [9] in a line: TOX21_PR_BLA_Followup_Antagonist_viability: Viability Assessment in the Tox21 HEK293 Progesterone Receptor (PR) Antagonism Beta-lactamase Follow-Up Assay (AID 2283936).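 Also: hits lower the luminescence signal meaning cytotoxicity.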 A digest of the protocol:
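PR-UAS-bla HEK293T cells (3,000/well, 2% charcoal-stripped FBS) given compound plus R5020 agonist, 16 h at 37C. CellTiter-Glo added after bla read, 30 min at room temperature; luminescence loss indicates cytotoxicity.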

Assay [10] in a line: TOX21_PR_LUC_Followup_Antagonist_viability: Viability Assessment in the Tox21 HEK293 Progesterone Receptor (PR) Antagonism Luciferase Follow-Up Assay (AID 2283940). A digest of the protocol: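 HEK293-PR-A-luc cells kept in charcoal-stripped FBS medium were plated 5 h before compound addition, then exposed 16 h at 37C; viability read as cellular ATP by luciferase luminescence, loss of signal indicating cytotoxicity.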

Assay [11] is described as follows: ACEA_ER_AUC_viability: ACEA Biosciences xCELLigence Real-Time Cell Analysis on Estrogen Receptor Agonism for Viability (AID 2283782).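 Also: continuous compound exposure with impedance area under curve over 80 h; hit means loss of impedance signal meaning reduced cell growth or viability.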 In short, it runs like this:
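T-47D; phenol red-free RPMI1640 + 10% CS-FBS; 8 conc., 1:4 serial, max 100 uM final, ≤0.5% DMSO; n = 2; continuous exposure; impedance monitored to 80 h post-dose; AUC vs DMSO.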

Assay [12] has as its system Thyroperoxidase (TPO), gene 54314. The assay can be described thus: CCTE_Simmons_AUR_rTPO: CCTE's Amplex UltraRed Assay for Thyroperoxidase (TPO) Inhibition, Simmons Lab (AID 2283662). In short, it runs like this: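 Endpoint is decreased Amplex UltraRed fluorescence after a 30-min, 37C reaction of rat thyroid microsomes with 300 uM H2O2. Eight test concentrations (5 nM–87.5 uM final) in 0.5% DMSO, three biological replicates each.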

Assay [13] can be described thus: CCTE_Simmons_CellTiterGLO_HEK293T: Viability Assessment in CCTE's Assays for Thyroperoxidase (TPO) Inhibition, Simmons Lab (AID 2283665). A digest of the protocol:
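HEK293T cells in DMEM with 1% FBS, dosed 24 h at 37C with 8 concentrations, 5 nM–87.5 uM final, 0.5% DMSO. ATP measured by CellTiter Glo luminescence; loss of signal vs DMSO, three biological replicates.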
On the technique in general: ATP-based viability assays read luminescence as a measure of living cells.

Assay [14] has as its target Luciferin 4-monooxygenase (Photinus pyralis) (UniProt P08659). Description: CCTE_Simmons_QuantiLum_inhib_2: CCTE's Firefly Luciferase Inhibition Assay, Simmons Lab (AID 2283767).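 Also: potency for inhibitors that lower luciferase luminescence relative to DMSO.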 In short, it runs like this: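 Cell-free recombinant firefly luciferase (5 ng/well) in 200mM potassium phosphate with 1 mg/ml BSA, 30 min at 37C with 8 concentrations from 5 nM to 87.5 uM [final], 0.5% DMSO. Luminescence read after D-luciferin (150uM)/dATP (147uM) reagent injection, pH 7.8; triplicates.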

Assay [15] in a line: CCTE_Harrill_HTTr_Viability_MCF7: CCTE's 6-hour Cell Viability Assessment for the High-Throughput Transcriptomics (HTTr) Platform, in MCF-7 cells cultured in DMEM + 10% fetal bovine serum, Harrill Lab (AID 2284010; active = hit-call score of the fitted dose curve at least 0.9, where 1 is the maximum; inactive = score below 0.9). In short, it runs like this: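 MCF-7 cells in DMEM + 10% FBS, 384-well, exposed 6 h to an eight-point dilution series. Membrane integrity scored by high-content imaging of propidium iodide exclusion; bidirectional fit versus DMSO.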

Assay [16] is described as follows: CCTE_Harrill_HTTr_Apoptosis_MCF7: CCTE's 6-hour Apoptosis Assessment for the High-Throughput Transcriptomics (HTTr) Platform, in MCF-7 cells cultured in DMEM + 10% fetal bovine serum, Harrill Lab (AID 2284011; active = hit-call score of the fitted dose curve at least 0.9, where 1 is the maximum; inactive = score below 0.9). A digest of the protocol:
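MCF-7 (DMEM + 10% FBS), 384-well; 8-pt dilution series, 6 h chemical exposure; caspase-3/7 activation via CellEvent Caspase 3/7 Green, HCI; bidirectional fit vs DMSO.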

Chain of PGR (gene 5241) (P06401 whole entry, looked up): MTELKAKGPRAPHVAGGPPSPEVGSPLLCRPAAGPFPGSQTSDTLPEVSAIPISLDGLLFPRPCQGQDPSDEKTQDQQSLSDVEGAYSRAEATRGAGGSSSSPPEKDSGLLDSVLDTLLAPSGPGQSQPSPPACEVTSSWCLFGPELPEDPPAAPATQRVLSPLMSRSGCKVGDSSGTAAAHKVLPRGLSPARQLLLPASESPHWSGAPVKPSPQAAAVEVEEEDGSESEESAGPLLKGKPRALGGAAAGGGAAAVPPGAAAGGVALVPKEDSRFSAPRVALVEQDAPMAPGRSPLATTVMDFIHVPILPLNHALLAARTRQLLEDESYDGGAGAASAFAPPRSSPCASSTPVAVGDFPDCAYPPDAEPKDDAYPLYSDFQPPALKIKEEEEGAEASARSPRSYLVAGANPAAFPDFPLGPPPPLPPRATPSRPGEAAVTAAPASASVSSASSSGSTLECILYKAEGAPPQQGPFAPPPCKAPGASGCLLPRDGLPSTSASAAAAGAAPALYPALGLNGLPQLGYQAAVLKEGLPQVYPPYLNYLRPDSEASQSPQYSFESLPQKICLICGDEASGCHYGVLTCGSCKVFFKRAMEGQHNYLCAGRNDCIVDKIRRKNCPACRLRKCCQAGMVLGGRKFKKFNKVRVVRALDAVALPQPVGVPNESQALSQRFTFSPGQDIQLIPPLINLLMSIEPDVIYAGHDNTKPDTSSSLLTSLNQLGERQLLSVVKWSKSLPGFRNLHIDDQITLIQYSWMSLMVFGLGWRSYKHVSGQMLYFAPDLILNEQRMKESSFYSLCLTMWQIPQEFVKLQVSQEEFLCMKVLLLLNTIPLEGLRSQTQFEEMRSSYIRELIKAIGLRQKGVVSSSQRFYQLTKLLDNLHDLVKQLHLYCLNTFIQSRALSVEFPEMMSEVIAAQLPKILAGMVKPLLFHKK
Chain of Cellular tumor antigen p53 (Homo sapiens) (P04637 whole entry, looked up): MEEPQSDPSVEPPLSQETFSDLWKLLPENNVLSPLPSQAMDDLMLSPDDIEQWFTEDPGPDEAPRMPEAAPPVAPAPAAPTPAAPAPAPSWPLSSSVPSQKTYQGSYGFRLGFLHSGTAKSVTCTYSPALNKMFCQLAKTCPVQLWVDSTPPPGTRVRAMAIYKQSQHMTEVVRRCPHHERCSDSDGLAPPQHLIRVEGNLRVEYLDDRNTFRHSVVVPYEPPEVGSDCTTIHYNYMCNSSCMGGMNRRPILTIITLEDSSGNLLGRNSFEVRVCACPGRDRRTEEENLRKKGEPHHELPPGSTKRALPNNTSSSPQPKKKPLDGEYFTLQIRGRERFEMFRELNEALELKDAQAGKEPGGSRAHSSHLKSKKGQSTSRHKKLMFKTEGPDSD
Chain of Luciferin 4-monooxygenase (Photinus pyralis) (P08659 whole entry, looked up): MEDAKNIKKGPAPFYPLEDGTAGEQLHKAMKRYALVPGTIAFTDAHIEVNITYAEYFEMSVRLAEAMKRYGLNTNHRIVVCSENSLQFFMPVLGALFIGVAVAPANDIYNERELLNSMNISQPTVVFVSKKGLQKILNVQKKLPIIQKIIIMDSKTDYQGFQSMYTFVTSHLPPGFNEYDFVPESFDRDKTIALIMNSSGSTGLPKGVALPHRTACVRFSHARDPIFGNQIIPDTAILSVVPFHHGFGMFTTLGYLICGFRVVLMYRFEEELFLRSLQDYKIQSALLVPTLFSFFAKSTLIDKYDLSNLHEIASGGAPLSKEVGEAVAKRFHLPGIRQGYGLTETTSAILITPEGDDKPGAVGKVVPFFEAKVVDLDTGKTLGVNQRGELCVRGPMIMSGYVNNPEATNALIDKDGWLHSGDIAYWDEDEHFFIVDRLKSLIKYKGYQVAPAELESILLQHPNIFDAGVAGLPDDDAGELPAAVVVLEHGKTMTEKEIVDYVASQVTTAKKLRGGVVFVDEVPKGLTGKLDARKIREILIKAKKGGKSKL

In the case of `CCCCCCCCCCCCc1ccc(O)cc1`, the result in assay [1] was inactive.

`CCN(Cc1ccc(Cl)nc1)/C(=C/[N+](=O)[O-])NC`: the outcome in assay [2] and in [3] was inactive.

For the molecule `NC(=O)c1cc([N+](=O)[O-])cc([N+](=O)[O-])c1`, in assay [4], the outcome was inactive.

With `CCN(CC)CCc1c[nH]c2ccccc12`, the result in assay [3] was inactive.

For `CCC(=O)O[C@@H]1C=C2CCC3C(CCC4(C)C3CC[C@@H]4OC(=O)CC)C2CC1` (some centres undefined), the results for the AC50 in assay [5] and in assay [7] were 4.48 µM (active) and 165 nM (active), respectively. Moreover, the result in [6] and in [8] was inactive.

On to `N#Cc1ccc(C2CCCc3cncn32)cc1` (centres undefined), for which the result in [1] was inactive.

Consider `CCCN1CCC[C@@H]2Cc3[nH]ncc3C[C@H]21`, for which the molecule was called inactive in [4] and in assay [3].

For the molecule `CCN(Cc1c(F)cccc1Cl)c1c([N+](=O)[O-])cc(C(F)(F)F)cc1[N+](=O)[O-]`, the result in assay [1] was inactive.

Consider `CC(C)(C)NC(=O)[C@H]1CC[C@H]2[C@@H]3CC[C@H]4NC(=O)C=C[C@]4(C)[C@H]3CC[C@]12C`, for which, in assay [1], the result was inactive.

`CN(CCO)CCO`: the molecule was classed as inactive in [4] and in assay [3].

`CCCCCCCCCC(=O)O[C@H]1CC[C@H]2[C@@H]3CCC4=CC(=O)CC[C@]4(C)[C@H]3CC[C@]12C`: the result in assay [2] and in assay [3] was inactive.

Take `O=C(CBr)Nc1ccc(Cl)cc1C(=O)c1ccccc1F`: the result in [5], in [6], in [9], in assay [7], in assay [10] and in assay [8] was inactive.

In the case of `CC(C)=CC1C(C(=O)OC(C#N)c2cccc(Oc3ccccc3)c2)C1(C)C` (centres undefined), in assay [11], the molecule was called inactive.

On to `Nc1ccc(Cl)cc1C(=O)c1ccccc1F`, for which the outcome in assay [5], in [9], in [7], in assay [10] and in [8] was inactive. Besides, the AC50 in assay [6] is 17.3 µM (active).

For the molecule `Cc1ccc2cc3c(ccc4ccccc43)c3c2c1CC3`, the molecule was classed as inactive in assay [12], in assay [13], in assay [15] and in assay [16]. In [14], the AC50 was 263 nM (active).

Turning to `C[C@]12CC[C@H]3[C@@H](CCC4=CC(=O)CC[C@@H]43)[C@@H]1CC[C@@H]2OC(=O)CCc1ccco1`, the AC50 in assay [5] was 2.16 µM (active); in [7] it was 27.5 nM (active). In addition, the result in assay [6] and in assay [9] was inactive.

Consider `O=C(c1ccc(O)cc1)c1ccc(O)cc1O`, for which, in assay [1], the molecule was called inactive.

With `NC(=O)OCCCc1ccccc1`, the outcome in assay [2], in assay [4] and in assay [3] was inactive.

The AC50 is the concentration giving half of the maximal activity seen.
